In PubChem BioAssay (EPA / NIEHS):
Active and inactive are the calls of the source. Rule for the calls: active = hit-call score of the fitted dose curve at least 0.9, where 1 is the maximum; inactive = score below 0.9.

Experiment: ATG_CRE_CIS: Attagene CIS-FACTORIAL HepG2 Assay for human cAMP Responsive Element (CRE) binding protein 3 (AID 2282926)
Settings: HepG2 CRE cis-reporter, Attagene multiplexed mRNA; actives raise or lower the signal
Experimental: ATG_CIS is a cell-based, multiplexed-readout assay that uses HepG2, a human liver cell line, with measurements taken at 24 hours after chemical dosing in a 24-well plate.ATG_CRE_CIS is one of 52 assay component(s) measured or calculated from the ATG_CIS assay. It is designed to make measurements of mRNA induction, a form of inducible reporter, as detected with fluorescence intensity signals by Reverse transcription polymerase chain reaction (RT-PCR) and Capillary electrophoresis technology.Data from the assay component ATG_CRE_CIS was analyzed into 1 assay endpoint. This assay endpoint, ATG_CRE_CIS, was analyzed with bidirectional fitting relative to DMSO as the negative control and baseline of activity. Using a type of inducible reporter, measures of mRNA for gain or loss-of-signal activity can be used to understand the reporter gene at the transcription factor-level as they relate to the gene CREB3. Furthermore, this assay endpoint can be referred to as a primary readout, because this assay has produced multiple assay endpoints where this one serves a reporter gene function. To generalize the intended target to other relatable targets, this assay endpoint is annotated to the dna binding intended target family, where the subfamily is basic leucine zipper.
Human liver HepG2 cells are transiently transfected with multiple reporter transcription units (MRTUs) in 6-well plates using FuGene 6 reagent (Roche; 3 ml FuGene/1 mg DNA). The MRTU constructs are regulated by a cis-regulating element (promoter). […] A major difference between the CIS and TRANS system is that in CIS activities of endogenous TFs are measured, whereas the TRANS assay evaluates changes in activities of exogenous, chimeric NR-Gal4 proteins. […] At the end of 24 hour incubation, total RNA was isolated using TriZol reagent (Invitrogen). The isolated RNA is then reverse-transcribed using oligo(dT) primer and Mo-MLV reverse transcriptase (Invitrogen) with DNAse I (Ambion) treatment for 30 min. The one-tenth of the produced cDNA was amplified by PCR using Taq DNA polymerase (Invitrogen) and two reporter sequence-specific primers. The PCR products were fluorescently labeled by primer extension with 6-arboxyfluorescein (6-FAM) 5'-labeled reporter sequence-specific primer (2 min at 95 C, 20 s at 68 C and 10 min at 72 C) and these products were digested with 5U of HpaI (New England Biolabs) for 2h at 37 C. The fragments were purified using Qiaquick PCR columns (Qiagen), analyzed on an ABI 3130xL genetic analyzer (Applied Biosystems) with peak positions identified by using a set of X-rhodamine (ROX)-labeled MapMarker1000 molecular weight standards (BioVentures). The raw capillary electrophoresis data was processed using Attagraph software (Attagene).

outcome, inactive:
Cc1c(Cl)cccc1[N+](=O)[O-]
O=c1[nH]c(=O)c2cn[nH]c2[nH]1
CCCCCCC(O)CCCCCCCCCCC(=O)O (stereo not given)
OCCCCC(O)CO (stereo not given)
C=CCOC(=O)CCCCCC
C=C(C)C(=O)OCC(CC)(COC(=O)C(=C)C)COC(=O)C(=C)C
COC(C)(C)CCO
CCc1ccc(O)cc1
O=C(O)CNc1ccccc1
CCc1ccc(O)c(OC)c1
CCCCC(CC)COC(C)=O (stereo not given)
CCCCCCCCCCCCCCCC(=O)OC/C=C(C)/C=C/C=C(C)/C=C/C1=C(C)CCCC1(C)C
CCCC(C)C(O)CC (stereo not given)
FC(F)(F)COCC(F)(F)F
CN(C)CCOc1ccc(/C(=C(/CCCl)c2ccccc2)c2ccccc2)cc1
C=C(CC(=O)O)C(=O)O
CCOCCOCCOCC
CCCCCCCC(=O)OCC(O)CO (stereo not given)
CC(=O)O[C@@H]1C[C@@H]2CC[C@@]1(C)C2(C)C
COC(C)(C)CC(C)=O
C=Cc1ccncc1
CC1=CC[C@@]23C[C@@H]1C(C)(C)[C@@H]2CC[C@H]3C
OCc1ccc(Cl)cc1Cl
COc1ccccc1[N+](=O)[O-]
CS(C)=O
COC(=O)c1cccnc1
CCOC(=O)C1OC1c1ccccc1 (stereo not given)
CCCC(C)=O
CCCCCC(C=O)=Cc1ccccc1
CCOC(=O)c1ccc(N)cc1
C#CC(C)N(C)C(=O)Nc1ccc(Cl)cc1 (stereo not given)
COc1cc(CCC(C)=O)ccc1O
CCCCCC(=O)CC
O=C(O)c1cccnc1C(=O)O
CC(=O)CC(=O)Nc1ccc(C)cc1C
C1=CC2C3C=CC(C3)C2C1 (stereo not given)

AC50, active:
CCCCCCCCCCCC(=O)OCC(O)CO (stereo not given) 48.2 µM
C[C@H]1O[C@@H](O[C@H]2[C@@H](O)C[C@H](O[C@H]3[C@@H](O)C[C@H](O[C@H]4CC[C@@]5(C)[C@H](CC[C@@H]6[C@@H]5C[C@@H](O)[C@]5(C)[C@@H](C7=CC(=O)OC7)CC[C@]65O)C4)O[C@@H]3C)O[C@@H]2C)C[C@H](O)[C@@H]1O 0.0776 µM
NCCNc1cccc2ccccc12 170 µM
CCCC(=O)C(CC)Sc1ccoc1C (stereo not given) 25.7 µM
